Screens (PubChem)
MLL AF4-AF9 inh: inhibitors of AF4 peptide binding to AF9, primary screen, biochemical, AlphaScreen, biotin-AF4 peptide, FLAG-AF9, single point; Protein AF-9 (Homo sapiens), P42568; inhibition, % at 10 µM; 350,000 compounds, 0.47% hits; AID 651704, 2012;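 active = every replicate reaching a set inhibition limit, whatever the replicate mean, cut at about 25% in these data; inconclusive = mean inhibition reaches that limit but some replicates miss it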;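 also: 0% = plate neutral control median and 100% = total signal loss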
Env fusion inh: inhibitors of HIV-1 Env-driven cell-cell fusion, primary screen, HeLa-JRFL effector, CEM21 target cells, luciferase. AID 651610, 2012. inhibition, % at 12.3 µM. 360,000 compounds, 1.1% hits;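 active = mean replicate inhibition score of at least 50 and every replicate individually at or above 50; inconclusive = only one of the two criteria met; inactive = mean below 50 and not all replicates reaching 50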;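 also: 0% = plate neutral controls and 100% = maraviroc near 300 nM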
NSD2 inh: NSD2 histone methyltransferase inhibitors, primary screen, biochemical, AlphaScreen, single concentration, set 2; AID 743445, 2014; inhibition, % at 12.5 µM; Histone-lysine N-methyltransferase NSD2 (Homo sapiens), O96028; 310,000 compounds, 0.54% hits; NSD2 peptide methylation, 120 min; in the data active = inhibition above about 50%
Target sequence (O96028 whole entry, looked up): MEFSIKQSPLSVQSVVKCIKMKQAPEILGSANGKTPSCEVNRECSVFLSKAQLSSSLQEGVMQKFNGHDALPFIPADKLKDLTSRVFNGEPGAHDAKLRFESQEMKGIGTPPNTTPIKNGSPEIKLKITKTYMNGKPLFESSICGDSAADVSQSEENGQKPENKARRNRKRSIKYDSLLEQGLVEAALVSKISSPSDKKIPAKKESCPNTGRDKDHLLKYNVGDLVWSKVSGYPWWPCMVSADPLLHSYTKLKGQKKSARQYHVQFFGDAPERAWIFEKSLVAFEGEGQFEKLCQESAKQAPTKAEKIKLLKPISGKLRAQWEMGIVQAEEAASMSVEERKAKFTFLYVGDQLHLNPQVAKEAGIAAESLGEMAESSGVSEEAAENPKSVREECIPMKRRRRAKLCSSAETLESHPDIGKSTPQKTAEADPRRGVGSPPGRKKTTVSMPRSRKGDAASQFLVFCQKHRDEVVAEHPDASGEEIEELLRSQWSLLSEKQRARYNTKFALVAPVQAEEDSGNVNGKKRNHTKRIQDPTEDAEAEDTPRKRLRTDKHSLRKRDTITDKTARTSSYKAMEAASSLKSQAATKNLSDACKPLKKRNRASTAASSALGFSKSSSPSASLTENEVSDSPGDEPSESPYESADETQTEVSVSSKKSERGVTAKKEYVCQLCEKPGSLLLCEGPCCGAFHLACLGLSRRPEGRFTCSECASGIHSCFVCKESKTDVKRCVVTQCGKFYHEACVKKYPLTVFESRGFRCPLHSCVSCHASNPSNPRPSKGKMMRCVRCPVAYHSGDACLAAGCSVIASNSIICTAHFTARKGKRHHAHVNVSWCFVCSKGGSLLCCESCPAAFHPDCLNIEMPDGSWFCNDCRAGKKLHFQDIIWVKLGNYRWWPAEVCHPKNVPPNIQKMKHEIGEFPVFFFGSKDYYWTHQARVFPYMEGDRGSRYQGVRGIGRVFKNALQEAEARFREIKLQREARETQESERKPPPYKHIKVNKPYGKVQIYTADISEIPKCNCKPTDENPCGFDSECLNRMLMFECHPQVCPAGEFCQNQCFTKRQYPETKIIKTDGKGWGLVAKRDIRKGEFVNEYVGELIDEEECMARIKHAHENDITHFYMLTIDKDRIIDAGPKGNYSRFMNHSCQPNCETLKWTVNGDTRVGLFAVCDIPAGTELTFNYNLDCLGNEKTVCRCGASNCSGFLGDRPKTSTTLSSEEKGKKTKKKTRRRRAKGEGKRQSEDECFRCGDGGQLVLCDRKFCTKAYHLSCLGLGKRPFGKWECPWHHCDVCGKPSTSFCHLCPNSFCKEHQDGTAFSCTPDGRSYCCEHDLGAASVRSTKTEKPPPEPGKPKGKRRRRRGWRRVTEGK
PGC1a acetyl inh: inhibitors of PGC1a acetylation signal, primary screen, cell-based, U2OS, AlphaScreen, inhibitor mode. AlphaScreen anti-acetyl-lysine; with virally co-expressed GCN5 acetyltransferase. inhibition, % at 15.6 µM. 350,000 compounds, 0.17% hits;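 active = every replicate shows inhibition of at least 40%; inconclusive = mean inhibition at least 40% but some replicate below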;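 also: 0% = neutral control wells and 100% = positive control wells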
GSIS activator: GLuc luminescence reporter in INS-1E cells, primary screen for activators of glucose-dependent secretion of insulin. activation, % at 16.6 µM. 370,000 compounds, 0.61% hits. INS-1E GLuc reporter insulin secretion, 2-3 h;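 active = lowest replicate activation of at least 40%, so every replicate reaches that level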;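 also: 0% = median of neutral control wells and 100% = median of IBMX positive control wells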
An asterisk follows results filed as active; u = inconclusive; x = no result given; [ ] = remark or other dose. This is a sample that favours compounds with a hit; in the whole collection about 2.1% have one here.

SMILES	MLL AF4-AF9 inh	Env fusion inh	NSD2 inh	PGC1a acetyl inh	GSIS activator
Cc1cc2ccccn2c1C(=O)c1cc([N+](=O)[O-])cc([N+](=O)[O-])c1	33*	15	8	9	-3
COc1cccc(S(=O)(=O)N(C)C[C@H]2Oc3cc(C#CCC(C)C)ccc3S(=O)(=O)N([C@@H](C)CO)C[C@H]2C)c1	-3	71*[16.7 µM]	x	-1	24
CCOc1cc(C2C3=C(CCCC3=O)OC3=C2C(=O)CCC3)cc([N+](=O)[O-])c1O	-4	-7	3	3	58*
CCOc1ccc(CCNC(=O)Cn2ccc3ccccc3c2=O)cc1OCC	-2	0	2	5	50*
CCCC12C(=O)C(C)(C(c3ccccc3)=C1c1ccccc1)C1C(=O)N(c3ccc(C)cc3)C(=O)C12 (centres undefined)	0	83*	2	x	5
C[C@H]1CCCCO[C@H](CN(C)Cc2ccccc2)[C@@H](C)CN([C@@H](C)CO)C(=O)c2cc(NC(=O)Nc3ccc4c(c3)OCO4)ccc2O1	-11	18[16.7 µM]	x	-24	-24
COc1cccc(OCc2nnc(SCc3cc(=O)[nH]c4ccccc34)o2)c1	38*	1	0	-1	-1
NC(Cc1ccccc1)c1csc(NC(=O)Nc2ccccc2Oc2ccccc2)n1 (centres undefined)	2	60*	-1	-71	8
CN(C[C@H](Cc1ccccc1)N(C[C@H](c1ccccc1)N(CCc1ccccc1)N=O)N=O)N=O	1	74*	x	x	-27
Cc1cc(NC(=O)c2c(F)cccc2F)n(-c2nc3ccccc3[nH]2)n1	x	10	-1	-1	-25
CCCCc1cc(=O)oc2cc(C)cc(OCC(=O)NCc3cccnc3)c12	-3	22	-2	-4	20
O=C1Nc2ccccc2N(C(=O)c2ccc3ccccc3c2)C1c1nc2ccccc2[nH]1 (centres undefined)	-1	-127	x	x	121*
Cc1cccc(C(=O)Nc2ccc(C(=O)/C=C/c3cccnc3)cc2)c1	x	-32	-1	54*	34
COc1ccc(CNCC(O)COc2ccc(C(C)(C)c3ccccc3)cc2)cc1 (centres undefined)	7	5	4	x	73*
Cn1c(=O)c2c(nc(SCC(=O)NCc3ccc4c(c3)OCO4)n2Cc2ccc(Cl)cc2)n(C)c1=O	x	106*	-4	x	x
CO[C@H]1CN(C)C(=O)c2ccc(NC(=O)NC(C)C)cc2OC[C@@H](C)N(C(=O)NC(C)C)C[C@@H]1C	-1	10[16.7 µM]	x	-8	3
O=C(Nc1ccc(F)cc1)N[C@@H]1CC[C@H](CCn2cc(C3(O)CCCC3)nn2)O[C@@H]1CO	1	-15[16.7 µM]	x	-4	7
CN1OC[C@@H]2CN(Cc3ccccc3)[C@H](c3ccc(N4CCCCC4)cc3)C[C@@H]21	28*	20	x	-19	-37
Cc1ccc(S(=O)(=O)NCc2ccncc2)cc1C	-3	-1	-2	x	-37
COc1cccc(S(=O)(=O)N(C)C[C@@H]2Oc3cc(C#CCC(C)C)ccc3S(=O)(=O)N([C@H](C)CO)C[C@H]2C)c1	0	71*[16.7 µM]	x	4	12
CO[C@@H]1CN(C)C(=O)c2ccc(NC(=O)Nc3cccc(F)c3)cc2OC[C@@H](C)N(C(C)=O)C[C@@H]1C	4	-1[16.7 µM]	x	10	-9
Cc1ccccc1C(=O)NCCOc1ccccc1Cl	-3	-138	-5	6	17
C=CCn1c(SCC(=O)c2cccs2)nc2sc(CC)cc2c1=O	x	88*	-1	-23	x
C[C@H]1CN([C@@H](C)CO)C(=O)c2cccc(NC(=O)c3ccc(-c4nccs4)cc3)c2O[C@@H]1CN(C)Cc1ccccc1	6	23[16.7 µM]	x	2	-20
CCOc1ccccc1C=C1SC(=S)NC1=O	-3	78*	11	0	-30
SMILES	MLL AF4-AF9 inh	Env fusion inh	NSD2 inh	PGC1a acetyl inh	GSIS activator
Nc1ccc2c(c1)COc1ccccc1O2	x	-65	2	0	-4
C[C@@H]1CN([C@H](C)CO)S(=O)(=O)c2ccc(Br)cc2O[C@@H]1CN(C)Cc1ccccc1	7	-23[16.7 µM]	x	-5	-9
C=C1CCN([C@@H](Cc2ccccc2)C(=O)Nc2ccc(OC)cc2)S(=O)(=O)c2ccccc21	x	105*	x	-8	-13
O=C(CSc1ccc(Cl)cc1)Nc1ccccc1N1CCN(C(=O)c2ccccc2)CC1	x	x	0	-21	x
CC1(C(=O)NS(=O)(=O)c2ccc(Cl)s2)CCN1C(=O)C1(c2ccccc2)CCCC1 (centres undefined)	5	-24	0	16	111*
CCN(CC(=O)Nc1ccccc1OC)C(=O)C1CCCC1	0	3	-2	x	68*
COc1ccc2c3c(n(C)c2c1)[C@@H](CO)NCC31CN(Cc2ccccc2Cl)C1	39*	x	x	-7	16
CC1=NC(C#N)=C(C#N)NC(C)(C)C1	4	-1	0	0	-4
CO[C@H]1CN(C)C(=O)c2ccc(NC(=O)Nc3cccc(F)c3)cc2OC[C@@H](C)NC[C@@H]1C	x	-3[16.7 µM]	x	2	2
COc1ccc(/C=N/NC(=O)CCc2n[nH]c(=O)[nH]c2=O)cc1O	-4	5	-1	1	-5
CCOc1ccc(CCNC(=O)CSc2cc(=O)n(C)c3ccccc23)cc1OCC	x	10	0	4	57*
CO[C@@H]1CN(C)C(=O)c2ccc(NC(=O)Nc3c(C)noc3C)cc2OC[C@H](C)N(CC2CC2)C[C@@H]1C	-2	-10[16.7 µM]	x	101*	10
Cc1cccc(C2Nc3ccccc3C(=O)N2c2ccccc2)n1 (centres undefined)	-12	x	-1	4	17
COc1ccc(/C=N/NC(=O)CN(C2=NS(=O)(=O)c3ccccc32)c2ccccc2)cc1OC	x	-4	20	x	60*
CCNc1ccc(C(=O)OCC(=O)NC(=O)NCC(C)C)cc1[N+](=O)[O-]	-1	11	5	-1	-1
COC(=O)C(C)Oc1cc(OC(C)C(=O)OC)c2c(-c3ccccc3)cc(=O)oc2c1 (centres undefined)	-2	3	0	x	-10
COc1ccc(CNC(=O)Cn2cnc3c(SC)nc(N)nc32)cc1	-1	-19	x	7	0
C[C@H]1CCCCO[C@H](CN(C)C(=O)NC2CCCCC2)[C@@H](C)CN([C@@H](C)CO)C(=O)c2cc(NS(=O)(=O)c3ccc(F)cc3)ccc2O1	1	-17[16.7 µM]	x	9	-25
COc1ccc(C2=NS(=O)(=O)N(C)C(C(=O)NCc3cccs3)=C2)cc1OC	7	-21	x	-6	19
CC(C)Cn1c(Cc2ccccc2)n[nH]c1=S	-2	x	1	9	55*
COc1ccc(NC(=O)COCC(=O)Nc2ccc(C)cc2)cc1	0	5	-1	28	x
C(=C\c1ccccc1)/CN1CCN(c2ncnc3c2oc2ccccc23)CC1	x	78*	-2	9	81
CC(C)CN(C(=O)c1ccc(S(=O)(=O)N2CCCCC2)cc1)C1CCS(=O)(=O)C1 (centres undefined)	-1	70*	-7	x	17
